PubChem BioAssay AID624301 (The Scripps Research Institute Molecular Screening Center, 2012)
Calls of active or inactive are those of the source.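 How the source made its calls: active means relative activity ratio in the reporter plus Dax-1 wells above 5 or under 0.1 at any tested dose; inactive means ratio stays between 0.1 and 5 at every dose.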

Biological target: DAX1 (UniProt P51843)
Assay: DAX1 inhibitors in Gal4 CAT reporter cells – cell-based, CAT activity, absorbance, powder samples, DAX1 inhibitor project, dose response (AID 624301)
Settings: HEK293 Gal4-DAX1 CAT reporter, ELISA absorbance; CAT reporter with DAX1, at 100 µM (top of the series)

Sequence of DAX1 (P51843 whole entry, looked up, the tested form may be a part): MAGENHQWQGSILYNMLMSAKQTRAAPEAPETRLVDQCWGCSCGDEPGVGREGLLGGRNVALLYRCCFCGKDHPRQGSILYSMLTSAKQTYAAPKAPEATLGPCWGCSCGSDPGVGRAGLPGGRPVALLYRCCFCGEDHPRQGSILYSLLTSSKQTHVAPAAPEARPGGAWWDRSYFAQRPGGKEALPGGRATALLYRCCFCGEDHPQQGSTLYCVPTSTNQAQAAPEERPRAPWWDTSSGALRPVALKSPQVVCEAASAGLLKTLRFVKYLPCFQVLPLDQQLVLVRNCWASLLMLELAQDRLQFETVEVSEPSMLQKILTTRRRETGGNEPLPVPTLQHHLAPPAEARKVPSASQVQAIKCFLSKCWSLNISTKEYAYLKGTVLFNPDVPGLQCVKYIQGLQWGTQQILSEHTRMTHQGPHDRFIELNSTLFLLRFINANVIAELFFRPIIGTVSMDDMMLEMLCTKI

`Cn1c(=O)n(C)c2cc(C(=O)Nc3ccc4c(c3)OCO4)ccc21` was tested. Which outcome did it give?
Its outcome is “inactive”.

`Cn1c(=O)n(C)c2cc(C(=O)Nc3ccc4c(c3)OCCO4)ccc21` was tested. Which outcome did it give?
Its outcome is “inactive”.
